# Values joined by “and” are separate entries in the source; they are usually repeats but may differ in a detail not shown here. Equal values may be shown once. The campaign covered roughly 300,000 compounds. About 5,400 (1.8%) were called active. Inconclusive results (about 28%) are left out. The call rests on the fitted dose curve; tested in HEK293 cells. What follows is part of a selection rich in actives, with near analogues and random picks from the rest. Where a call stands in place of a potency, no number is given.
# Test: qHTS for inhibitors of binding or entry into cells for Marburg Virus
# Settings: Marburg virus pseudotyped entry inhibition, cell reporter; series mostly up to 37.8 µM
# Potency means the concentration at half of the fitted maximal effect.
row,Compound,Potency
1,Cc1noc(C)c1COC(=O)c1cc2ccccc2cc1O,inactive
2,COc1ccc(Cl)cc1NC(=O)CN1CCN(C(=O)N2CCOCC2)CC1,inactive
3,O=C1CCCCC(=O)c2ccccc2N1,inactive
4,COc1ccc2c(c1)c(=Cc1ccc(N(C)C)cc1)c1cc(-c3ccccc3)[n+](C)n12,4.47 µM (active)
5,CC(=O)Oc1ccccc1[C@@H]1OC(=O)c2ccccc2N1C(C)=O,inactive
6,COc1ccc(OC)c(C(c2nnnn2C(C)(C)C)N2CCc3ccccc3C2)c1 (configuration not stated),12.6 µM (active)
7,Cc1c(CN2CCC(CO)(CCOc3ccccc3)CC2)[nH]c2ccc(Cl)cc12,2.82 µM (active)
8,COc1ccc(CCNC(=O)COC(=O)c2ncc(Cl)c(Cl)c2Cl)cc1OC,inactive
9,CN(C)C(=O)CCc1ccc2c3c([nH]c2c1)[C@]1(CCC2CCCC2)[C@@H](C(=O)N2CCOCC2)C[C@H](CC(=O)NCc2ccco2)C(=O)N1CC3,inactive
10,CC/C(=C\c1ccc(Cl)cc1)c1ccncc1,inactive
11,CCCCC(=O)NC(c1ccc(OC)c(OC)c1)c1ccc2cccnc2c1O (configuration not stated),3.16 µM (active)
12,O=C1CCCCC1Sc1ccc(Cl)cc1[N+](=O)[O-] (configuration not stated),inactive
13,CC1CCN(C(=O)COC(=O)CCC(=O)c2cccs2)CC1,inactive
14,Cc1noc(/C=C/c2ccco2)c1S(=O)(=O)N1CCC(C(=O)Nc2ccc(Cl)cn2)CC1,6.51 µM (active)
15,COc1ccc(N(CC(=O)NCc2ccc(F)cc2)C(=O)CCC(=O)Nc2nccs2)cc1,inactive
16,CC(NCc1nc2ccccc2n1C)C12CC3CC(CC(C3)C1)C2 (configuration not stated),11.2 µM (active)
17,CCOc1cc(N2CCOCC2)c(OCC)cc1NC(=O)COc1cccc(Cl)c1,inactive
18,Cc1cc(C)cc(OCC(=O)Nc2nc3ccc([N+](=O)[O-])cc3s2)c1,inactive
19,CC(=O)c1c(O)c(C)c(O)c(Cc2c(O)c3c(c(C(=O)/C=C\c4ccccc4)c2O)OC(C)(C)C=C3)c1O,3.16 µM (active)
20,CCNC(=O)CCc1nc(-c2ccc(C)cc2)no1,inactive
21,COc1ccc(CCn2nnnc2C(c2ccccc2)N2CCN(C)CC2)cc1OC (configuration not stated),inactive
22,COc1ccc(C(=O)CC(=O)c2ccc(C)cc2)c(O)c1,inactive

row,Compound,Potency
1,CCCc1cc(=O)[nH]c(SCC(=O)Nc2ccc(C(=O)Nc3ccccc3OC)cc2)n1,inactive
2,CC(C)C(=O)OCC(=O)Nc1ccc2c(c1)CCC2,inactive
3,CC(NCC(=O)Nc1ccccc1C(=O)NC1CC1)c1ccccc1Cl (configuration not stated),inactive
4,CCOc1cc(CNCc2ccccn2)ccc1OCC(=O)NC(C)(C)C,7.08 µM (active)
5,Cc1ccc(Oc2cnn(-c3ccccc3)c(=O)c2Br)cc1,inactive
6,CC1CC(C)CN(CC(=O)Nc2ccc(S(N)(=O)=O)cc2)C1 (configuration not stated),inactive
7,CCOc1ccc(C(O)Cn2c(=N)n(CCN3CCCCC3)c3ccccc32)cc1 (configuration not stated),18.3 µM (active)
8,COc1ccc(N=C2C=CC(=O)O2)cc1,inactive
9,Cc1ccc(N2CC(C(=O)N3CCC4(CC3)CC(=O)c3ccccc3O4)CC2=O)cc1C (configuration not stated),inactive
10,O=C(COC(=O)c1ccccc1C(=O)N1CCN(c2ccccc2)CC1)NCc1ccccc1,inactive
11,C/C(CC(=O)Nc1ccc(C)cc1C)=N\NC(=O)C(C)C,inactive
12,Cc1ccc(OCC(=O)N/N=C/c2ccncc2)cc1,inactive
13,COc1ccc(Br)cc1CN(C)C(=O)C1CC(=O)N(C2CCCC2)C1 (configuration not stated),inactive
14,CCC(=O)N1CCc2cc(Br)c(S(=O)(=O)NCCN3CCCCC3CC)cc21 (configuration not stated),inactive
15,Cc1ccc(C)c(NC(=O)C(c2ccccc2)N2CCN(CC(=O)NC3CC3)CC2)c1 (configuration not stated),inactive
16,CCOc1cc(NC(=O)c2ccccn2)c(OCC)cc1NC(=O)c1ccc(OC)cc1,inactive
17,O=C(O)CCCc1ccccc1,inactive
18,Cc1ccc(-c2noc(CCC(N)=O)n2)cc1,inactive
19,CC(=O)c1ccc(S(=O)(=O)Nc2ccc(-c3ccc4nncn4n3)cc2)cc1,inactive
20,CCN(CC(=O)Nc1ccc(OC)cc1)C(=O)c1ccc(Cl)c(S(=O)(=O)N2CCCC2)c1,inactive
21,CCNC(=O)N1c2ccccc2Sc2ccccc21,inactive
22,Cc1ccnc(NC(=O)c2ccoc2C)c1,inactive

row,Compound,Potency
1,Cc1cc(S(=O)(=O)Nc2ccc(C(=O)NCC(c3ccco3)N3CCCC3)cc2)ccc1F (configuration not stated),inactive
2,CCOc1ccc2[nH]c(=O)c(CN(Cc3nnnn3Cc3ccccc3)CC3CCCO3)cc2c1 (configuration not stated),inactive
3,O=C(NCC(=O)N1CCN(c2ncc(C(F)(F)F)cc2Cl)CC1)c1ccc(Br)o1,inactive
4,COc1ccc(CN2CCN(C(=O)CCC(=O)Nc3nnc(C(C)C)s3)CC2)cc1F,inactive
5,CN1CCN(c2ccc([N+](=O)[O-])c(Sc3nc4ccccc4[nH]3)c2)CC1,inactive
6,CCOc1ccccc1Nc1nnc(SCC(=O)NCC2CCCO2)s1 (configuration not stated),inactive
7,N=c1oc2ccccc2cc1C(=O)NCc1ccccc1,inactive
8,COC(=O)CC=C[C@@H](C)[C@H](NC(=O)OCC(Cl)(Cl)Cl)c1ccc2ccccc2c1,inactive
9,COC(=O)Nc1ccc(S(=O)(=O)Nc2cc(OC)nc(OC)n2)cc1,inactive
10,CCOc1ccc(CN2CCN(Cc3ccc4cc(F)ccc4n3)CC2CCO)cc1 (configuration not stated),10 µM (active)
11,CCOC(=O)c1cn(Cc2cccc(C)c2)nn1,3.98 µM (active)
12,O=C(NNS(=O)(=O)c1ccc([N+](=O)[O-])cc1)C1CCCCC1,inactive
13,O=C(O)c1ccc(Cn2cnc3c(=S)nc[nH]c32)cc1,inactive
14,O=C(COC(=O)c1ccccc1)Nc1ccc(Cl)cc1C(=O)c1ccccc1,inactive
15,Cc1ccc(C)c(SCc2nc3sc(C(=O)O)c(C)c3c(=O)[nH]2)c1,inactive
16,N#CC1=C(SCc2ccccc2)NC(=O)C(C#N)C12CCCC2 (configuration not stated),inactive
17,CSc1ccc(S(=O)(=O)N2CCC(C(=O)NCc3ccncc3)CC2)cc1,inactive
18,CCOC(=O)c1cc(S(=O)(=O)NCCc2ccc(OC)c(OC)c2)cn1C,inactive
19,CCCCNC1(C#N)CCN(Cc2ccccc2)CC1,inactive
20,CC(C)c1nc(NC[C@H]2CCCO2)c(C#N)c2c1COC(C)(C)C2,inactive
21,Cc1cc(Cl)ccc1OCC(=O)N(Cc1ccc(N(C)C)cc1)C1CCS(=O)(=O)C1 (configuration not stated),inactive
22,Nc1ncnc2c1cnn2C1CC(O)C(CO)O1 (configuration not stated),inactive

row,Compound,Potency
1,Cc1ccc(S(=O)(=O)NCC(=O)NNC(=O)c2ccc(Br)cc2)cc1C,inactive
2,CC(C)OC(=O)c1ccc(NCc2cc(O)ccc2O)cc1Cl,2.24 µM (active)
3,COc1ccc(C(=O)OCC(=O)N2CC(=O)Nc3ccccc32)cc1Br,inactive
4,CCN(CC(=O)Nc1ccc(OC)cc1)C(=O)c1ccc(=O)n(Cc2ccccc2)n1,inactive
5,O=C1N=CC(F)C(=O)N1 (configuration not stated),inactive
6,CCN(Cc1ccccc1)C(=O)Cc1ccc(OC)c(S(=O)(=O)N2CCOCC2)c1,inactive
7,COC(=O)c1ccc(CNC(=O)c2ccc3oc(C(C)C)nc3c2)cc1,inactive
8,Cc1ccc(NC(=O)CSc2nc(=O)n(CCN(C)C)c3c2CCCC3)c(C)c1,inactive
9,CC(C)(C)c1cc(C(=O)NN)n(Cc2ccc(Cl)cc2Cl)n1,11.2 µM (active)
10,Cc1cc(C(=O)NNC(=O)c2cccc(S(=O)(=O)N3CCOCC3)c2)c2ccccc2n1,inactive
11,O=c1nc(NO)ccn1C1CCCO1 (configuration not stated),inactive
12,O=C(Nc1c2c(nc3ccccc13)CCCC2)c1ccccc1Br,inactive
13,Cc1ccc(-c2nn(-c3ccc(F)cc3)cc2C(=O)NCC(c2cccs2)N2CCOCC2)cc1 (configuration not stated),inactive
14,CCN(CCCNC(=O)CSc1cc(=O)n(C)c2cc(Cl)ccc12)c1cccc(C)c1,inactive
15,Cc1cccnc1CC(C)NC(=O)c1cc(COc2cncc(Cl)c2)on1 (configuration not stated),inactive
16,COc1ccc(C(C(=O)NCC2CCCO2)N(C(=O)Cn2nnc3ccccc32)c2ccc(NC(C)=O)cc2)cc1OC (configuration not stated),inactive
17,O=C(OCC(=O)N1CCN(C(=O)c2ccco2)CC1)c1ccc(Cl)c(Cl)c1,inactive
18,O=C1COc2ccc(C(=O)COC(=O)CCOc3ccccc3)cc2N1,inactive
19,Cn1c(SCC(=O)Nc2cccc(NC(=O)c3cccs3)c2)nnc1-c1ccncc1,12.6 µM (active)
20,O=C1NCC(Nc2ccccc2)C(=O)N1 (configuration not stated),inactive
21,COc1ccc(-c2nn(-c3ccccc3)cc2/C=N/Nc2ccccn2)cc1OC,13 µM (active)
22,CCCCn1c(N)c(N(Cc2ccccc2OC)C(=O)COc2cc(C)ccc2Cl)c(=O)[nH]c1=O,inactive

row,Compound,Potency
1,COc1ccc(-c2csc3ncnc(N4CCN(S(=O)(=O)c5ccccc5C#N)CC4)c23)cc1,inactive
2,COCCOC(=O)C1=C(C)NC(=O)NC1c1cc2c(cc1Br)OCO2 (configuration not stated),inactive
3,Cc1cccc(N(C)C(=O)c2cc3c(=O)[nH]c4ccc(C)cc4c3s2)c1,3.55 µM (active)
4,CC(NS(=O)(=O)c1ccc(OCC(=O)N2CCCC2)cc1)c1ccccc1 (configuration not stated),inactive
5,COc1ccc(Cn2nnc3c(=O)[nH]c(C4CCN(C(=O)c5ccccc5Cl)CC4)nc32)cc1,inactive
6,O=C(OCC(=O)N1CCN(C(=O)c2ccco2)CC1)c1c(Cl)cccc1Cl,inactive
7,Cn1c(=O)c2c(nc(NCCc3ccccc3)n2Cc2ccccc2)n(C)c1=O,7.3 µM (active)
8,CNCC[C@H](Oc1ccc(C(F)(F)F)cc1)c1ccccc1,10.3 µM (active) and 7.08 µM (active)
9,Cc1ccc(OCC(=O)N/N=C\c2ccco2)c(C)c1,inactive
10,O=C(COC(=O)c1c2c(nc3ccccc13)/C(=C\c1cccs1)CCC2)Nc1ccccc1Cl,inactive
11,Cc1ccc(C)c(NC(=O)c2cc(-c3cc(C)cc(C)c3O)n[nH]2)c1,inactive
12,O=C(NCCc1ccccc1)c1c[nH]c2ccc(F)cc2c1=O,inactive
13,Clc1ccc(CN2CCCCCC2)cc1Cl,inactive
14,Cc1cccc2[nH]c(CN(C)C(=O)C3CCC(=O)N(CCc4ccccc4)C3)nc12 (configuration not stated),inactive
15,c1ccc(-c2nnc(N3CCOCC3)c3ccccc23)cc1,inactive
16,O=C(c1ccc2c(c1)N(Cc1ccccc1)C(=O)c1ccccc1S2(=O)=O)N1CCCC1,inactive
17,COCCNc1nc(N)c([N+](=O)[O-])c(N2CCCCCC2)n1,inactive
18,CC1CCN(C(=O)/C(=C\c2ccccc2)NC(=O)c2ccccc2)CC1,inactive
19,CC1(C)CC2CC(C)(CN2c2ncnc3ccc(Br)cc23)C1 (configuration not stated),6.31 µM (active)

# — PubChem BioAssay AID540276 (National Center for Advancing Translational Sciences (NCATS), 2011)
